In ChEMBL document CHEMBL3988442, “University of Dundee, Small-Polar-MMV Screening Library” (2021):
Screen size: about 48,000 compounds; about 13,000 (27%) showed an effect of 50% or more. Some of the results follow.

system: Wolbachia pipientis; assay: Anti-Wolbachia Cell-Based Screen; assay type: functional; set-up: scale not given: in the data most compounds retested in dose-response had high values; details: 5 µM

Structure (SMILES)	Percent Effect [%]
CCN(CC)C(=O)Cn1cc(C(=O)NCCCc2scnc2C)nn1	7.072
CN1CCN(C)C2(CCN(Cc3ccc(C4CCCCO4)o3)CC2)C1 (stereo not drawn)	27.87
c1cc(CNCc2ccnc(N3CCCCC3)c2)c2c(c1)OCCCO2	-27.55
CCn1c(CN(C)C(=O)c2ccc(O)nc2)nc2ccccc21	-29.68
Cn1nc(C#N)c2c1CN(C(=O)c1ccco1)CCC2	-2.9
Cc1cc(=O)n(CCNS(=O)(=O)c2ccccc2)cn1	113.1
CN1CCN(Cc2c[nH]cn2)CC12CCC(=O)N(CC1CC1)CC2 (stereo not drawn)	-17.33
C1CCC(c2nnc3sc(C4CCOC4)nn23)C1 (stereo not drawn)	100.6
Cc1csc(C(C)(C)NCC(=O)N(C)Cc2ccc(C)o2)n1	102.3
Cc1cc(Cn2cc(C#N)c(=O)c3ccccc32)no1	6.304
Cc1nc(C)n(CC2CCCN(Cc3ncc(C(C)(C)C)o3)C2)n1 (stereo not drawn)	87.18
Cc1ccc(C(=O)N2C[C@H]3CC[C@@H]2CN(S(=O)(=O)N(C)C)C3)c(O)c1	-19.11
NC(=O)NC(=O)CCN1CCC(C(=O)c2cc(F)ccc2F)CC1	-46.12
CCc1nsc(N2CCn3c(nnc3C(F)(F)F)C2)n1	3.315
CCOCCn1nc(C)cc1C(=O)N1CCCC[C@H](N(C)C)C1	-3.082
COC[C@@H]1CCCN1C(=O)c1cc(-c2ccc(OC)cc2)n[nH]1	-15.89
COc1ccccc1C(=O)N(C)Cc1nnc2ccccn12	155.2
Cc1ccc(C(=O)NCC(O)c2ccc(Cl)s2)c(=O)[nH]1 (stereo not drawn)	-29.35
CCNC(=O)Cc1c(C)nc2c(c1C)c(=O)[nH]n2C	-13.5
Cc1ccnc(NC(=O)CSCc2cccnc2)c1	-2.126
O=C(NCC1CC1)[C@@H]1C[C@@H]2CCN(Cc3ccccc3)C[C@H]2O1	100.1
COc1cccc(S(=O)(=O)CCN2CCC3(CC2)OCCO3)c1	-7.046
CC(C)CCNC(=O)C1CCCN1C(=O)Nc1cccc(F)c1 (stereo not drawn)	134.2

Structure (SMILES)	Percent Effect [%]
CN(C(=O)CNC(=O)CC(C)(C)C)C1CCN(c2ccccn2)CC1	12.99
Cc1c(CN2CC[C@@H](N3CCC(O)CC3)[C@H](O)C2)[nH]c2ccc(F)cc12	105.6
COC[C@H]1CCC[C@]12CN(S(=O)(=O)c1cccs1)CCO2	-5.962
Cc1c(CN2CCCC2(C)C(=O)N2CCOCC2)cnn1C (stereo not drawn)	169.3
CC(C)(CNC(=O)CCOc1cccc(F)c1)C(N)=O	-11.69
O=C(c1ccc(-n2cnnc2)cc1)N1CCC(Nc2cccnn2)CC1	87.89
CC(C)c1cccc(-n2cc(O)c(C(=O)NCCC(=O)N(C)C)n2)c1	-3.512
O=C(Nc1ccc(N2CCCCC2)nc1)N1CCc2sccc2C1	2.777
O=C(NC1CCS(=O)(=O)C1)c1ccc(SCc2cscn2)cc1 (stereo not drawn)	-5.861
CC1CN(Cc2ccccc2)CCCN1CCNS(C)(=O)=O (stereo not drawn)	2.156
O=c1cc(N2CCNCC2)cnn1Cc1noc(C2CCCC2)n1	5.676
Cc1nn(C)c2nc(N(CCOc3ccccc3)CC3CCCO3)sc12 (stereo not drawn)	-19.55
CCn1cc(NC(=O)NCC(c2cccc(F)c2)N(C)C)cn1 (stereo not drawn)	0.3988
Cc1c2c(C(F)F)cc(SCC(=O)O)nc2nn1C	97.91
COc1ccsc1C(=O)Nc1cc(Cl)c(=O)n(C)c1	-0.9546
CCC1CN(C(=O)c2ccccc2N(C)C)CCN1C(C)C (stereo not drawn)	-1.815
CCN1CCC2(C1)CN(S(=O)(=O)c1cn(C)cn1)C2.O=C(O)C(F)(F)F.O=C(O)C(F)(F)F	110.7
CC(c1ccccn1)N(C)Cc1ccc(-n2cncn2)cc1 (stereo not drawn)	115.2
O=C(O)C(F)(F)F.O=S(=O)(NC[C@]12COC[C@H]1CN(c1ncc(F)cn1)C2)C1CC1	7.707
CC(C)Nc1nc2c(c(NC3CC3)n1)CCN(C(=O)C1CCOC1)CC2 (stereo not drawn)	25.31
CC(C)(C)n1ccc(C(=O)N2CCCC(c3ncc[nH]3)C2)c1 (stereo not drawn)	-9.494
COCC(=O)N1C[C@H]2CN(Cc3csc(C)n3)C(=O)[C@H]2C1.O=C(O)C(F)(F)F	-18.32
CCc1nccn1CCC(=O)N1CCN(c2ccccc2C)CC1C (stereo not drawn)	0.5766

Structure (SMILES)	Percent Effect [%]
Cc1cnn(C2CN(Cc3ccc4c(c3)OCCO4)C2)c1	4.221
N#Cc1cccnc1N1CCN(C(=O)CCC(=O)c2cccs2)CC1	2.306
Cc1cc(CN2CCN(CC(O)C(C)(C)C)CC2)no1 (stereo not drawn)	-2.656
CN(CC1CCOC1)c1ncc(Br)cn1 (stereo not drawn)	108.2
CC(C)C(N)C1=N/C(=C2\N=CN=N2)NO1 (stereo not drawn)	-4.222
O=C(Nc1ccccc1)N1CCn2c(nnc2C2CCNCC2)C1	105.9
COCC(=O)N1CCc2nc(C(=O)N(C)C)sc2CC1	-18.32
O=C(NCc1ccoc1)NC1CCN(c2ncccn2)CC1	15.54
Cc1nc(CN2CCCC(NCc3sccc3C)C2)no1 (stereo not drawn)	84.94
COC(=O)C(C)(C)NC(=O)c1cc2sc(N(C)C)nc2s1	-3.943
COc1ccccc1-c1cc(NC(=O)CCS(=O)(=O)C2CCCC2)[nH]n1	7.035
CCCN1CCCC2(CCN(S(=O)(=O)c3cc(C)nn3CC)C2)C1=O (stereo not drawn)	-15.13
N#Cc1cc(C(F)(F)F)ccc1NCC1CCS(=O)(=O)CC1	-17.13
CCCn1cnc(S(=O)(=O)Nc2cccnc2-n2cccn2)c1	0.1975
CC(NCc1cccc(COC2CCCC2)c1)c1cnn(C)c1 (stereo not drawn)	126.5
CCn1cnnc1CCNC(=O)C(C)(C)c1cccc(Cl)c1	-6.534
Cc1nc(N(C)C)ncc1C(=O)NCCCn1nccc1C1CC1	-2.183
CCCN1CCN(Cc2cn(CCC(N)=O)c3ccccc23)CC1	5.612
Nc1nc(N)c2c(n1)OC1(CCN(C(=O)CC3CCNCC3)CC1)C2	145.9
CNc1ccnc(N2CCC(c3nnc(CN4CCCC4)n3C)CC2)n1	5.752
COCCOc1ccc(C(=O)N[C@@H]2CNCCC[C@H]2O)cc1	-1.711
COCc1cn(CC2CCN(Cc3c(C)[nH]c4ccccc34)CC2)nn1	121.8
